From PubChem BioAssay (Tox21)
The source made the active and inactive calls. A call without a number means that no potency is given here. Calls come from the whole dose curve; as a rule, active = well fitted activation curve with a large enough effect in the repeat runs; inconclusive = weak or mixed curves; inactive = flat fitted curve, though single readings scatter.

Target: KiSS-1 receptor (Homo sapiens) (UniProt Q969F8)
Experiment: Human kisspeptin (KISS1R) small molecule agonists, calcium flux assay in KISS1R-HEK293 cells (AID 1920064)
Settings: KISS1R-HEK293, calcium flux fluorescence, agonist; series mostly up to 76.8 µM
From the text: National Center for Advancing Translational Sciences [NCATS]
Division of Preclinical Innovation [DPI]
U.S. Environmental Protection Agency [EPA]
National Institutes of Environmental Health Sciences [NIEHS]
National Toxicology Program [NTP]
U.S. Food and Drug Administration [FDA]
Kisspeptin and its receptor KISS1R play key roles in mammalian reproduction due to their involvement in the onset of puberty and control of the hypothalamic-pituitary-gonadal axis such as regulates GnRH release from the hypothalamus. The kisspeptin/KISS1R system also plays a direct role in peripheral organs (including the ovary, testis, uterus, and placenta) and is implicated in reproductive diseases such as miscarriage and polycystic ovary syndrome (PCOS). Abnormal KISS1R activity is associated with abnormal puberty, infertility, endometriosis, and hormone-dependent tumors. The KISS1 receptor (KISS1R, also called GPR54), a G-protein-coupled receptor (GPCR), acts (through phospholipase C) to increase intracellular inositol trisphosphate and then release intracellular calcium stores. Cell-based KISS1R-HEK293 assay is using HEK293 cells that have been genetically engineered to express the human KISS1R, which activity can be measured by calcium signaling. A compound/drug can activate (agonist) KISS1R that can be monitored by levels of intracellular calcium.
KISS1R-HEK293 cells developed by Codex Corp contain human KISS1R gene, which was stably integrated into HEK 293 cells. The compound activation can be detected by fluorescence intensity via calcium flux assay. This cell line has been used to screen the Tox21 10K compound library to identify agonists of KISS1R.
KISS1R-Hek293 cells were dispensed at 1500 cells/4uL/well in 1536-well black wall/clear bottom plates using a multidrop dispenser. After the assay plates were incubated at a 37 C/5% CO2 incubator for 18 hours, 4 microL of Calcium Dye Solution was added to each well. The plates were incubated at 37 C for 1 hour. And then 23 nL of compounds dissolved in DMSO, positive controls, or DMSO only was transferred to the assay plate by a pin tool station. The fluorescence intensity in the plates was measured using FDSS 7000EX kinetic plate reader with a filter set of Ex/Em=480/540 for 3 min at 1 sec intervals. Each test compound was measured at 15 concentrations and in triplicates.
Potency is the fitted concentration of half-maximal effect.

KiSS-1 receptor (Homo sapiens), sequence (Q969F8 whole entry, looked up): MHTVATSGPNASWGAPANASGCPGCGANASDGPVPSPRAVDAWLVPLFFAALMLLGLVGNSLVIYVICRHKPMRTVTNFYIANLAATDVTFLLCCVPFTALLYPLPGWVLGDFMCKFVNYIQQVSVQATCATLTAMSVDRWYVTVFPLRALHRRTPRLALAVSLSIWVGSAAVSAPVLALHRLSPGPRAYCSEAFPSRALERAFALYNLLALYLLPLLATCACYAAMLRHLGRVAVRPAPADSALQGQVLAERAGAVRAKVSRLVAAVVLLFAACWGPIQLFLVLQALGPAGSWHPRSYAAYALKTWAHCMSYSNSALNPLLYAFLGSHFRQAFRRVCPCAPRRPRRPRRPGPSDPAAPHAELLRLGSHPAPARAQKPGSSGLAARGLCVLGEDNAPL

Structure (SMILES) | Potency
CCN(Cc1cccc(S(=O)(=O)O)c1)c1ccc(C(=C2C=CC(=[N+](CC)Cc3cccc(S(=O)(=O)[O-])c3)C=C2)c2ccccc2)cc1 | inactive
CCCCCCOc1cc(C)c(O)c(C)c1C | inactive
CSc1ccc(Oc2ccc(S(N)(=O)=O)cc2CN(C)C)cc1C | inactive
O=C(c1ccccc1)c1ccccc1 | inactive
CC(C)CCCCCOC(=O)CCCCC(=O)OCCCCCC(C)C | inactive
Cc1cc2nc(N)sc2cc1C | inactive
CCC(=O)C1CC(C(C)C)CC=C1C (stereo not given) | inactive
O=c1[nH][nH]c2ccccc12 | inactive
NNc1nc(-c2ccc(N)cc2)cs1 | inactive
O=C(CCCN1CCC(O)(c2ccc(Cl)cc2)CC1)c1ccc(F)cc1 | inactive
S=P(N1CC1)(N1CC1)N1CC1 | inactive
C[C@H]1COc2c(C3(N)CC3)c(F)cc3c(=O)c(C(=O)O)cn1c23 | inactive
CCC(=O)OCCC(C)CCC=C(C)C (stereo not given) | inactive
CC(C)c1ccccc1C(C)C | inactive
CC(=O)[O][Al] | inactive
CC1=C(C=O)C(C)(C)CCC1 | inactive
CCC(C)C(C)=O (stereo not given) | inactive
CC1=C(C(=O)O)N2C(=O)[C@@H](NC(=O)[C@H](N)c3ccc(O)cc3)[C@H]2SC1 | inactive
O=C(O)CCSSCCC(=O)O | inactive
c1ccc2c(c1)-c1ccc3ccc4cccc5cc-2c1c3c45 | inactive

Structure (SMILES) | Potency
CC(C)CCOCc1ccccc1 | inactive
OC[C@H]1O[C@@H]2O[C@H]3[C@H](O)[C@@H](O)[C@@H](O[C@H]4[C@H](O)[C@@H](O)[C@@H](O[C@H]5[C@H](O)[C@@H](O)[C@@H](O[C@H]6[C@H](O)[C@@H](O)[C@@H](O[C@H]7[C@H](O)[C@@H](O)[C@@H](O[C@H]8[C@H](O)[C@@H](O)[C@@H](O[C@H]9[C@H](O)[C@@H](O)[C@@H](O[C@H]1[C@H](O)[C@H]2O)O[C@@H]9CO)O[C@@H]8CO)O[C@@H]7CO)O[C@@H]6CO)O[C@@H]5CO)O[C@@H]4CO)O[C@@H]3CO | inactive
O=C1OC2(c3ccccc31)c1ccc(O)c(Br)c1Oc1c2ccc(O)c1Br | 7.76 µM (active)
Oc1cccc2c(O)cccc12 | inactive
Cc1c[nH]c(=S)[nH]c1=O | inactive
CC(CN(C)C)CN1c2ccccc2CCc2ccccc21 (stereo not given) | inactive
CCCCCCCCC(CO)CCCCCC (stereo not given) | inactive
CN1CCC(N(Cc2cccs2)c2ccccc2)CC1 | inactive
O=C(NCc1ncc(C(F)(F)F)cc1Cl)c1c(Cl)cccc1Cl | inactive
C1CCOC1 | inactive
Cc1cc2c(cc1CC(=O)c1sccc1S(=O)(=O)Nc1onc(C)c1Cl)OCO2 | inactive
OCC1CC=CCC1 (stereo not given) | inactive
Nc1ccc(C(=O)Nc2ccccc2N)cc1 | inactive
CC(C)(Cc1c[nH]c2ccccc12)NCC(O)COc1ccccc1C#N (stereo not given) | inactive
CC(=O)Nc1ccccc1O | inactive
CC(C)(C)CC(C)(C)c1ccc(OCCO)cc1 | inactive
C=C(C)C(=O)OCC(O)COc1ccc(C(C)(C)c2ccc(OCC(O)COC(=O)C(=C)C)cc2)cc1 (stereo not given) | inactive
CC(=O)CCc1ccc(OC(C)=O)cc1 | inactive
C=CCCCCCC | inactive
CCCCOC(=O)CCC(C)=O | inactive
